# “And” between values parts separate entries of the source, which are not always exact repeats. Identical values can stand only once. Results filed as inconclusive are left out. Some compounds were tested as several samples or in several runs, with calls that do not always agree. The source made the active and inactive calls. How the source made its calls: active means hit-call score of the fitted dose curve at least 0.9, where 1 is the maximum; inconclusive means response in the unintended direction; inactive means score below 0.9.
# Assays:
# [1] = biological target: Small conductance calcium-activated potassium channel protein 1 (Rattus norvegicus) (UniProt P70606); assay: NVS_IC_rKCaCh: NovaScreen (NVS) Ion Channel Assay for rat Potassium Channel, Ca2+ Act., VI (KCaCh) (AID 2283336)
# Summary of the method: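 Filter-based scintillation counting of radioligand bound to rat forebrain membrane preparations, measured 1 h after compound addition. Primary screen used 25 uM in duplicate, with concentration-response follow-up; signal decrease relative to DMSO marks activity.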
# [2] = biological target: rat Glutamate, MK-801 Agonist Site (GluNMDA_MK801), Grin1 (gene 24408) (UniProt P35439); assay: NVS_LGIC_rGluNMDA_MK801_Agonist: NovaScreen (NVS) Ligand-Gated Ion Channel Assay for rat Glutamate, MK-801 Agonist Site (GluNMDA_MK801) (AID 2283340)
# Experimental: NVS_LGIC_rGluNMDA_MK801_Agonist is a biochemical, single-readout assay that uses extracted gene-proteins from Rat forebrain membranes in a tissue-based cell-free assay. Measurements were taken 1.5 hours after chemical dosing in a 48-well plate.NVS_LGIC_rGluNMDA_MK801_Agonist is one of one assay component(s) measured or calculated from the NVS_LGIC_rGluNMDA_MK801_Agonist assay. It is designed to make measurements of radioligand binding, a form of binding reporter, as detected with scintillation counting signals by Filter-based radiodetection technology.Data from the assay component NVS_LGIC_rGluNMDA_MK801_Agonist was analyzed into 1 assay endpoint. This assay endpoint, NVS_LGIC_rGluNMDA_MK801_Agonist, was analyzed in the positive analysis fitting direction relative to DMSO as the negative control and baseline of activity. Using a type of binding reporter, gain-of-signal activity can be used to understand changes in the binding as they relate to the gene Grin1. Furthermore, this assay endpoint can be referred to as a primary readout, because the performed assay has only produced 1 assay endpoint. To generalize the intended target to other relatable targets, this assay endpoint is annotated to the ion channel intended target family, where the subfamily is ligand-gated ion channel. […]
# [3] = biological target: rat Glycine Receptor, Strychnine-sensitive (GlyRStrySens), Glra1 (gene 25674) (UniProt P07727); assay: NVS_LGIC_rGlyRStrySens: NovaScreen (NVS) Ligand-Gated Ion Channel Assay for rat Glycine Receptor, Strychnine-sensitive (GlyRStrySens) (AID 2283341)
# Summary of the method: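 Radioligand displacement on rat spinal cord membranes, 1 hr, filter scintillation read-out. Single-concentration duplicate screen at 25 uM; chemicals meeting threshold (e.g., 30% inhibition) rerun in concentration-response up to 50 uM. Loss of binding fitted versus DMSO.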
# [4] = biological target: bovine Estrogen Receptor (ER), ESR1 (gene 407238) (UniProt P49884); assay: NVS_NR_bER: NovaScreen (NVS) Nuclear Receptor Binding Assay for bovine Estrogen Receptor (ER) (AID 2283345);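 further: actives lower the bound radioligand count which means they displace the ER ligand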
# Summary of the method: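 Scintillation counting of displaced radioligand gave the readout; bovine uterine membrane extract supplied the receptor. Measured 18 h post-dose, normalized to DMSO baseline. Single 25 uM duplicate screen preceded concentration-response follow-up.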
# [5] = biological target: Estrogen receptor (Homo sapiens) (UniProt P03372); assay: NVS_NR_hER: NovaScreen (NVS) Nuclear Receptor Binding Assay for human Estrogen Receptor (ER) (AID 2283348)
# Summary of the method: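 MCF7-derived receptor extract, radiolabelled ligand, competitive displacement. Read: scintillation counts at 18 h. DMSO = negative control/baseline. Primary 25 uM duplicate; follow-up concentration–response.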
# [6] = biological target: Estrogen receptor (Homo sapiens) (UniProt P03372); assay: OT_ER_ERaERa_1440: Odyssey Thera (OT) 24-hour HEK293T Protein-Complementation Assay for Estrogen Receptor-alpha/-alpha Homodimer (AID 2283349);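 further: hits raise fluorescence above DMSO for agonists and antagonists alike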
# Summary of the method: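 Cells (HEK293T) carrying the fragment-tagged ERα LBD (aa 310-547) pair are treated with chemical for 24 hours. Nuclear and/or cytoplasmic fluorescence is then quantified on a laser scanning cytometer. Activity is scored as signal gain against DMSO.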
# [7] = biological target: Estrogen receptor (Homo sapiens) (UniProt P03372); assay: OT_ER_ERaERa_0480: Odyssey Thera (OT) 8-hour HEK293T Protein-Complementation Assay for Estrogen Receptor-alpha/-alpha Homodimer (AID 2283351);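 further: rise in fluorescence from reassembled reporter fragments on ERα LBD homodimer in nucleus or whole cell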
# Summary of the method: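 Measures ERα LBD (aa 310-547) homodimer complementation in stably transfected HEK293T at 8 h post-dose, with fluorescence intensity quantified on a laser scanning cytometer relative to DMSO controls.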
# [8] = biological target: Estrogen receptor (Homo sapiens) + Estrogen receptor beta (Homo sapiens) (UniProt P03372+Q92731); assay: OT_ER_ERaERb_0480: Odyssey Thera (OT) 8-hour HEK293T Protein-Complementation Assay for Estrogen Receptor-alpha/-beta Heterodimer (AID 2283352)
# Summary of the method: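 Compound added to HEK293T cells carrying split-reporter-tagged ER-alpha and ER-beta LBDs, incubated 8 hours, then imaged by laser scanning cytometer. Signal rise in nucleus, or nucleus and cytoplasm, over vehicle was fitted in the positive direction.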
# [9] = biological target: chimpanzee Androgen Receptor (AR), AR (gene 747460) (UniProt O97775); assay: NVS_NR_cAR: NovaScreen (NVS) Nuclear Receptor Binding Assay for chimpanzee Androgen Receptor (AR) (AID 2283346);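 further: radioligand displacement from AR measured by scintillation counting in a cell-free assay; a loss of bound radioligand signal versus DMSO counts as binding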
# Summary of the method: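 Radioligand binding to chimpanzee AR expressed in Sf9/Sf21 cells, cell-free, measured 72 h after dosing by lysate-based scintillation counting. Loss of signal vs DMSO; initial duplicate screen at 25 uM, actives retested in concentration series.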
# Chain of Estrogen receptor (Homo sapiens) (P03372 whole entry, looked up, the tested form may be a part): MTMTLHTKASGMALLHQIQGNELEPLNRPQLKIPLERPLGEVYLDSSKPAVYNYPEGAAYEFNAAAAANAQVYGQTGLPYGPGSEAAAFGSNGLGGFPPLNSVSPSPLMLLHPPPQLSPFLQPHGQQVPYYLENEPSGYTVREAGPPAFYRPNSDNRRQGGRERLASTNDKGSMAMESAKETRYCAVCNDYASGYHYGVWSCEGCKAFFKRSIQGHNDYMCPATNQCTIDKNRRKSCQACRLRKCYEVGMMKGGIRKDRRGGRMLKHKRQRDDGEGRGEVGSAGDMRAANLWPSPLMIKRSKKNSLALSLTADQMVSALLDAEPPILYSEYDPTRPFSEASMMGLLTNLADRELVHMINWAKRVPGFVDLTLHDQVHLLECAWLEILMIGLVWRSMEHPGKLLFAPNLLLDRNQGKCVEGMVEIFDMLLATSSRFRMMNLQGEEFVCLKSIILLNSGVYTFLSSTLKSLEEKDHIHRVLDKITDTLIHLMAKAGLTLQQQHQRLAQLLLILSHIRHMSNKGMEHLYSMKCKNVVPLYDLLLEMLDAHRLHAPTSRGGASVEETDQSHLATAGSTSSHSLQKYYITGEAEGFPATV
# Chain of Estrogen receptor (Homo sapiens) + Estrogen receptor beta (Homo sapiens) (P03372 whole entry, looked up): as the sequence (P03372 whole entry, looked up, the tested form may be a part) above
# Chain of Estrogen receptor (Homo sapiens) + Estrogen receptor beta (Homo sapiens) (Q92731 whole entry, looked up): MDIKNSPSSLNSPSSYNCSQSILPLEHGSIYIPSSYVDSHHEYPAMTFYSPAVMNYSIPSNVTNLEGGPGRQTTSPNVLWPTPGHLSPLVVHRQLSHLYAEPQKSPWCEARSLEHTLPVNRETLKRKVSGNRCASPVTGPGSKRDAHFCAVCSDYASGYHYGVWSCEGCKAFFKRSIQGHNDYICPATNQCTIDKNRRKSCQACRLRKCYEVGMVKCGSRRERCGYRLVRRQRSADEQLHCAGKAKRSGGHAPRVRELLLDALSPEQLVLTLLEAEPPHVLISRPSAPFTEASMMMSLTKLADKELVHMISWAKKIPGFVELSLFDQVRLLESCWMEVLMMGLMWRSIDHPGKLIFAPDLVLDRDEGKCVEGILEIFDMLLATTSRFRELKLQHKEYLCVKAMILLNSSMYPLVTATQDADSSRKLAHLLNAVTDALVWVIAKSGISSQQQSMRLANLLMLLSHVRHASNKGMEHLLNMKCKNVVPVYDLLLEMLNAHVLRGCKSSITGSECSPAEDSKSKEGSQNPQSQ
# Chain of chimpanzee Androgen Receptor (AR), AR (gene 747460) (O97775 whole entry, looked up): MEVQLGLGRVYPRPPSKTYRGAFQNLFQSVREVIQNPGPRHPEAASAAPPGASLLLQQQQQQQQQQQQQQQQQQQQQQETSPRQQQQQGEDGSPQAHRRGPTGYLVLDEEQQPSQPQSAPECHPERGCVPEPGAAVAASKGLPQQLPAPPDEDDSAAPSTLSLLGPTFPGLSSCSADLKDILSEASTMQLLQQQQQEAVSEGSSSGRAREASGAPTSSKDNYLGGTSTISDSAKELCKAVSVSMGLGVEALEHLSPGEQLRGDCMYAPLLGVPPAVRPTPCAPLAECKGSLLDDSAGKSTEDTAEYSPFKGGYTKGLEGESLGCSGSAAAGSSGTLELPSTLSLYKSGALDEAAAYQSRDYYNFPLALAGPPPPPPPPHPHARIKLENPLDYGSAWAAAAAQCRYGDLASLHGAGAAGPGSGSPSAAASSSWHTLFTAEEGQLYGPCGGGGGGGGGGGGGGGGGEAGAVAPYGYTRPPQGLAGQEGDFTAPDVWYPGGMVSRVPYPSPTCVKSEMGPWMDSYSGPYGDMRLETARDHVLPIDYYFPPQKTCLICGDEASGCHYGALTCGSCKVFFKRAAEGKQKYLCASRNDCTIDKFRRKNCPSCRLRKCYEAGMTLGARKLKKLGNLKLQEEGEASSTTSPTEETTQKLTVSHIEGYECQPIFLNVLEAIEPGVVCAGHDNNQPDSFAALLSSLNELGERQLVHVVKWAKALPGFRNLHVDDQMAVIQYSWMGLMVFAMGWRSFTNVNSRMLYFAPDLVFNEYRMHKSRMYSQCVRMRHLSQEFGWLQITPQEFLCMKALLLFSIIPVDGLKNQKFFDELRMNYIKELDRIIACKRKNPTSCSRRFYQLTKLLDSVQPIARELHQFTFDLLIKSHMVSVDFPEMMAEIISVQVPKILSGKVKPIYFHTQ
# Chain of bovine Estrogen Receptor (ER), ESR1 (gene 407238) (P49884 whole entry, looked up): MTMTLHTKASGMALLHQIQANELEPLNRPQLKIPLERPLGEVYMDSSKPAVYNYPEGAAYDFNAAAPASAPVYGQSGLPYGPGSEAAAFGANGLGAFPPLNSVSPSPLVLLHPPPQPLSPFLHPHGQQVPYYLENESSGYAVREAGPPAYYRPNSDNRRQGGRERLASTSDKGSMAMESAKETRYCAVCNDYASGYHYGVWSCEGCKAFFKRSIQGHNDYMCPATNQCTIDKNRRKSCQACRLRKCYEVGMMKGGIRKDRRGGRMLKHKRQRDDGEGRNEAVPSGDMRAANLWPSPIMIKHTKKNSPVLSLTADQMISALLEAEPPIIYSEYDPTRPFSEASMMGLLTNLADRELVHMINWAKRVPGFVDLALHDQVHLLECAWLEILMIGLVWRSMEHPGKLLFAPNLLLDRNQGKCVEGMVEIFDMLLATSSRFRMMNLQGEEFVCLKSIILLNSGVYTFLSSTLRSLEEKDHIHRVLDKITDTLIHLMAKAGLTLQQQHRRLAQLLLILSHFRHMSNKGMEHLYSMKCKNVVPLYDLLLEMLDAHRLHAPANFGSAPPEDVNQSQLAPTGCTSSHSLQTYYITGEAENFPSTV
# Chain of Small conductance calcium-activated potassium channel protein 1 (Rattus norvegicus) (P70606 whole entry, looked up): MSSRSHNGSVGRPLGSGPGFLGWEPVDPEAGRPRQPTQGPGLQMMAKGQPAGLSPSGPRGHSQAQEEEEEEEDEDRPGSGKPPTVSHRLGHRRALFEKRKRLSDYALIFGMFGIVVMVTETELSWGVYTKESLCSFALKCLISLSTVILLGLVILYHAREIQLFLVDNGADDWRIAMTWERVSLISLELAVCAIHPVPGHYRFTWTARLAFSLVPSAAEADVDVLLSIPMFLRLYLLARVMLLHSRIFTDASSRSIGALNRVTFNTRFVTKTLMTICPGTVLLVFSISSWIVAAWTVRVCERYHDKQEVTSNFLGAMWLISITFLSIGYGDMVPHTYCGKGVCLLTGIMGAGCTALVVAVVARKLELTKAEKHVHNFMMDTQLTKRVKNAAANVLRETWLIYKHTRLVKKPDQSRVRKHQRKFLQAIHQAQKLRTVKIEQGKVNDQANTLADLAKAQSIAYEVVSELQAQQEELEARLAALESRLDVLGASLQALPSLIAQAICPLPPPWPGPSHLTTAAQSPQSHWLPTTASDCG
# Chain of rat Glycine Receptor, Strychnine-sensitive (GlyRStrySens), Glra1 (gene 25674) (P07727 whole entry, looked up): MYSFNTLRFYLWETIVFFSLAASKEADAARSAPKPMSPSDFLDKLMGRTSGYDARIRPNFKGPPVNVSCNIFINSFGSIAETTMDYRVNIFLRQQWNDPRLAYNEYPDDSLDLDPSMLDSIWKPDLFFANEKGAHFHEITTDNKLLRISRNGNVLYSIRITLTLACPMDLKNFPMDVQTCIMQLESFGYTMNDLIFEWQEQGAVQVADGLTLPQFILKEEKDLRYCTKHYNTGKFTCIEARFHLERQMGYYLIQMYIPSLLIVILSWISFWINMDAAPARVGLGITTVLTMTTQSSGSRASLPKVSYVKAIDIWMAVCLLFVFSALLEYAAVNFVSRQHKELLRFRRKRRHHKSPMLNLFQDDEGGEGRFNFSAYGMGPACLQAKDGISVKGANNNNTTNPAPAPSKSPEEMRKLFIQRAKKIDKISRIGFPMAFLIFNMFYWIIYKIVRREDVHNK
compound,measurement,setting,value
CC(=O)NC1(c2cccc(F)c2)CCN(CC[C@@]2(c3ccc(Cl)c(Cl)c3)CN(c3ccccc3)C(=O)CO2)CC1,outcome,[1],inactive
CN(C)C=O,outcome,[1],inactive
CCCCCCCCCCCCc1ccccc1S(=O)(=O)O,outcome,[2],inactive
ClC1=C(Cl)C(Cl)(Cl)C(Cl)=C1Cl,outcome,[2],inactive
NC(=O)N(O)[C@@H]1C=C[C@H](Oc2cccc(Oc3ccc(F)cc3)c2)C1,outcome,[3],inactive
COCC(C)O (centres undefined),AC50,[4],3.69 µM (active)
same,AC50,[5],1.82 µM (active)
same,outcome,[6],inactive
CC(C)(C)c1cccc(C(C)(C)C)c1O,outcome,[6],inactive
same,outcome,[7],inactive
Cc1cc(C)c(O)c(C)c1,outcome,[5],inactive
same,outcome,[6],inactive
OCCC(F)(F)C(F)(F)C(F)(F)C(F)(F)C(F)(F)C(F)(F)F,outcome,[6],inactive
same,outcome,[8],inactive
c1ccc2c(c1)ccc1ccccc12,outcome,[6],inactive
CN1CCN(c2ccccc2/C=C2\SCCN(c3ccc(Cl)c(Cl)c3)C2=O)CC1,outcome,[4],inactive
same,outcome,[6],inactive
CCOC(=O)CC(O)(CC(=O)OCC)C(=O)OCC,outcome,[6],inactive
same,outcome,[7],inactive
same,outcome,[8],inactive
CCCCCCCCCCCCCC[N+](C)(C)C,outcome,[9],inactive
same,AC50,[5],35 µM (active)
CCC(C)(C)C1CCC(O)CC1 (centres undefined),AC50,[4],16.4 µM (active) and 12.9 µM (active)
same,AC50,[9],32.1 µM (active)
same,AC50,[5],3.1 µM (active) and 2.51 µM (active)
same,outcome,[5],inactive
same,outcome,[6],inactive
CC(O)CO (centres undefined),outcome,[6],inactive
same,outcome,[7],inactive
CN1CCC[C@H]1c1cccnc1,outcome,[4],inactive
same,outcome,[6],inactive
same,outcome,[7],inactive
same,outcome,[8],inactive
OC1CCCCC1,AC50,[5],0.0267 µM (active)
same,outcome,[5],inactive
same,outcome,[6],inactive
same,outcome,[7],inactive
CCCCCCCCC(=O)O,outcome,[6],inactive
same,outcome,[7],inactive
same,outcome,[8],inactive
CCCCCCC(=O)O,outcome,[6],inactive
CCCCC(CC)COC(=O)CCCCC(=O)OCc1ccccc1 (centres undefined),outcome,[9],inactive
same,outcome,[6],inactive
same,outcome,[8],inactive
CC(C)CCCCCCOC(=O)CCCCC(=O)OCCCCCCC(C)C,outcome,[6],inactive
same,outcome,[7],inactive
CC(C)(C)c1ccc(O)c(C(C)(C)C)c1,outcome,[6],inactive
N#C[C@@H]1CC(F)(F)CN1C(=O)CNC1CC2CCC(C1)N2c1ncccn1 (some centres undefined),outcome,[6],inactive
same,outcome,[8],inactive
O=[N+]([O-])c1ccc(O)cc1,outcome,[4],inactive
same,outcome,[5],inactive
same,outcome,[6],inactive
CC(C)(C)c1cc(C(C)(C)C)c(O)c(C(C)(C)C)c1,outcome,[6],inactive
same,AC50,[8],50 µM (active)
CCc1nn(C2CCCCC2)c2cc(C3(C#N)CCC(C(=O)O)CC3)ccc12 (centres undefined),outcome,[5],inactive
same,outcome,[6],inactive
same,outcome,[7],inactive
same,outcome,[8],inactive
CC(C)(C)CC(C)(C)c1ccc(O)c(-n2nc3ccccc3n2)c1,outcome,[5],inactive
same,outcome,[6],inactive
same,outcome,[8],inactive
Nc1cccc2c(N)cccc12,AC50,[6],11.9 µM (active)
same,outcome,[7],inactive
same,outcome,[8],inactive
Cc1cc(CCN2CCN(c3nsc4ccccc34)CC2)cc2c1NC(=O)CC2(C)C,outcome,[4],inactive
same,outcome,[5],inactive
same,outcome,[6],inactive
same,outcome,[8],inactive
CC(O)C(=O)O (centres undefined),outcome,[6],inactive
same,outcome,[7],inactive
O=C1OC2(c3ccccc31)c1cc(Br)c(O)c(Br)c1Oc1c2cc(Br)c(O)c1Br,outcome,[4],inactive
same,AC50,[9],38.1 µM (active)
same,AC50,[5],16.8 µM (active)
same,outcome,[5],inactive
same,AC50,[6],62.2 µM (active)
same,AC50,[7],88.3 µM (active)
same,AC50,[8],78.2 µM (active)
CCCCC(CC)COC(=O)CCCCC(=O)OCC(CC)CCCC (centres undefined),outcome,[6],inactive
same,outcome,[8],inactive
Oc1cccc(O)c1,outcome,[6],inactive
same,outcome,[8],inactive
c1ccc2c(c1)Cc1ccccc1-2,outcome,[5],inactive
same,outcome,[6],inactive
same,outcome,[8],inactive
CCCCOCCO,outcome,[6],inactive
same,outcome,[7],inactive
C=C(C)C(=O)OCCC(F)(F)C(F)(F)C(F)(F)C(F)(F)C(F)(F)C(F)(F)F,outcome,[4],inactive
same,outcome,[6],inactive
same,outcome,[7],inactive
same,outcome,[8],inactive
CCCCCCCCOC(=O)CCCCCCCCC(=O)OCCCCCCCC,outcome,[6],inactive
same,outcome,[8],inactive
CCCCCCCCCCCCN1CCCC1=O,outcome,[5],inactive
same,outcome,[6],inactive

# Source: PubChem BioAssay (EPA / NIEHS)
